These results are taken from ChEMBL document CHEMBL3988442, “University of Dundee, Small-Polar-MMV Screening Library” (2021).

The target in the test is AMP-activated protein kinase, AMPK (Homo sapiens) (UniProt P54646+O43741+P54619+Q9UGJ0+Q9Y478+Q13131+Q9UGI9). Kind of test: AMP-dependent Kinase enzyme assay. An in vitro enzyme assay that detects ADP turnover that is directly proportional to AMPK activity. This uses naive AMPK that is activated during the assay with MK-8722. The test is classed as functional. Further details: scale not given: direction of the effect not stated beside the values. The settings on record: 30 µM.
On to `Cc1c(NC(=O)N(C)CCn2cnnc2)cccc1OC1CCCC1`, for which the Percent Effect was -2.5%. The value for `COCCNc1ncnc2c1CCN(C(=O)CC1CCC(=O)N1)CC2` (centres undefined) was 15.1%; that for `Cc1ccc(N2CCC(c3cc(Cc4ccccc4)n[nH]3)CC2)nn1` was 10.9%; that for `COc1cccc2ccc(N3CCC(O)(c4ccc(C)cn4)CC3)nc12` was 11.8%. The result for `Cc1cc(CN2CCC(C3CCN(CCc4ccccc4)C3)CC2)[nH]n1` (centres undefined) reads -5.07%; that for `Cc1ncn(CCNC(=O)Nc2ccc(OC(F)(F)F)cc2)c(=O)c1C`, 2.14%; that for `Cc1nc(CNC(=O)c2cc(COc3ccccc3)[nH]n2)n[nH]1`, 7.31%. The result for `CC(C)[C@@H]1CN(c2ccc(C(F)(F)F)cn2)C[C@H]1NS(C)(=O)=O` reads 3.23%.

With `Cc1nnsc1CN1CC[C@@](O)(C2CCC2)[C@H](C)C1`, the Percent Effect was -5.82%.

As to `CN(C)C(C(=O)N1CCN(CCn2cccc2)CC1)c1ccc(F)cc1` (centres undefined), the Percent Effect is -8.31%. The result for `Cc1ncc(C(=O)N2CCCC2c2c(C)nn(C)c2C)s1` (centres undefined) reads 1.37%. The result for `CC(=O)NCc1ccc(C(=O)N2CCCc3c(F)ccc(C)c32)cc1` reads -0.0493%; that for `CC(C)c1nn(C)cc1CNCc1ccnc(N(C)C)c1`, -4.28%.

As for `COc1ccccc1CN(C)C(=O)C[S+]([O-])Cc1cc(C)on1` (centres undefined), the Percent Effect is -2.86%. As to `OC[C@@H]1CCCN1Cc1cn(C2CCN(C3CCCC3)CC2)nn1`, the Percent Effect was -1.95%. The result for `CC(C)(C)c1cn2c(n1)C(CNCc1cnn3ccccc13)CCC2` (centres undefined) reads -1.22%. The value for `O=C(c1ccncc1)N1CCC(Oc2cccc(C(F)(F)F)c2)CC1` was -1.49%. The result for `CCC(C(=O)N(Cc1ccccc1OC)C1CC1)n1cccn1` (centres undefined) reads 0.528%. With `O=C(c1cncc(NCC2COc3ccccc3C2)n1)N1CCOCC1` (centres undefined), the Percent Effect turned out to be 7.56%. As to `CNC(=O)Cc1ccc(NC(=O)NCc2ncc(C)s2)cc1`, the Percent Effect is -2.7%. The value for `Cc1sc(Oc2ccccc2Cl)nc1C(=O)O` was 10.7%; that for `CC1CN(c2ccccc2Cl)C(=O)CN1C(=O)c1c[nH]c(=O)c(Cl)c1` (centres undefined) was 5.06%; that for `O=C(c1c(F)cccc1F)N1CCC[C@@H]1Cn1c(=O)oc2ccccc21` was 23.1%. The value for `CCNc1ncc(C(=O)NCCc2csc(-c3ncccn3)n2)cn1` was -8.34%.

`COc1ccccc1OCCN(C)Cc1c(C2CC2)[nH]c2ncccc12`: the Percent Effect turned out to be 11.7%.

As for `Cc1ncoc1C(=O)N1CCOC(Cc2ccccc2)C1` (centres undefined), the Percent Effect was determined as 8.13%. The value for `CCCN1CCN(S(=O)(=O)c2ccccc2OC)[C@H]2CS(=O)(=O)C[C@H]21` was 2.61%. The result for `CSCC[C@H](NC(C)=O)C(=O)N(C)Cc1ccc(-n2cccn2)cc1` reads -8.05%; that for `O=C(NCCN1CCOC1=O)c1cnc(-c2cccnc2)nc1`, -1.72%; that for `CCCSCC(=O)N1CCCC(CO)(CCC)C1` (centres undefined), 7%. In the case of `Cc1n[nH]c(C)c1CCNC(=O)Nc1ccc2c(c1)COC2`, the Percent Effect came out at 11.6%. The value for `CC(=O)Nc1ccc(-c2ccccc2NC(=O)CN)cc1` was 17.8%; that for `COCc1nc(C2CC2)nn1-c1cc(Cl)ccc1OC` was -8.6%; that for `CC(C)[C@@H]1CN(C(=O)C2(c3ccccc3)CC2)C[C@H]1C(=O)O` was -2.56%. For `CCn1cc(S(=O)(=O)NCc2ccnc(-n3ccnc3)c2)cn1`, the Percent Effect is -0.563%. The result for `O=C(O)c1cn(CC2CCCN(c3nc4ccccc4s3)C2)nn1` (centres undefined) reads -1.06%; that for `O=C(C1CCCOC1)N1CCN(CC(F)(F)F)c2ccccc21` (centres undefined), 6.14%. The value for `CS(=O)(=O)N1CCC(CNc2c(Cl)cccc2C#N)CC1` was 7.5%; that for `C[C@@H]1CN(C(=O)Cn2ccc3ncccc3c2=O)C[C@H](C)O1` was -2.09%.
